{"source": "paper PMC4336329", "about": "(PLoS ONE, 2015)", "note": "The campaign covered roughly 310,000 compounds. About 14,000 (4.5%) showed an effect of 50% or more. Effects have a minus sign here. This is one part of a sample in which strong results are shown more often than they occur.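 Also: peak tail current of the secondary pulse compared with the same well before compound.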"}
{"biological_target": "human ether-à-go-go-related gene (hERG) potassium channel (human, UniProt Q12809)", "sequence (Q12809 whole entry, looked up)": "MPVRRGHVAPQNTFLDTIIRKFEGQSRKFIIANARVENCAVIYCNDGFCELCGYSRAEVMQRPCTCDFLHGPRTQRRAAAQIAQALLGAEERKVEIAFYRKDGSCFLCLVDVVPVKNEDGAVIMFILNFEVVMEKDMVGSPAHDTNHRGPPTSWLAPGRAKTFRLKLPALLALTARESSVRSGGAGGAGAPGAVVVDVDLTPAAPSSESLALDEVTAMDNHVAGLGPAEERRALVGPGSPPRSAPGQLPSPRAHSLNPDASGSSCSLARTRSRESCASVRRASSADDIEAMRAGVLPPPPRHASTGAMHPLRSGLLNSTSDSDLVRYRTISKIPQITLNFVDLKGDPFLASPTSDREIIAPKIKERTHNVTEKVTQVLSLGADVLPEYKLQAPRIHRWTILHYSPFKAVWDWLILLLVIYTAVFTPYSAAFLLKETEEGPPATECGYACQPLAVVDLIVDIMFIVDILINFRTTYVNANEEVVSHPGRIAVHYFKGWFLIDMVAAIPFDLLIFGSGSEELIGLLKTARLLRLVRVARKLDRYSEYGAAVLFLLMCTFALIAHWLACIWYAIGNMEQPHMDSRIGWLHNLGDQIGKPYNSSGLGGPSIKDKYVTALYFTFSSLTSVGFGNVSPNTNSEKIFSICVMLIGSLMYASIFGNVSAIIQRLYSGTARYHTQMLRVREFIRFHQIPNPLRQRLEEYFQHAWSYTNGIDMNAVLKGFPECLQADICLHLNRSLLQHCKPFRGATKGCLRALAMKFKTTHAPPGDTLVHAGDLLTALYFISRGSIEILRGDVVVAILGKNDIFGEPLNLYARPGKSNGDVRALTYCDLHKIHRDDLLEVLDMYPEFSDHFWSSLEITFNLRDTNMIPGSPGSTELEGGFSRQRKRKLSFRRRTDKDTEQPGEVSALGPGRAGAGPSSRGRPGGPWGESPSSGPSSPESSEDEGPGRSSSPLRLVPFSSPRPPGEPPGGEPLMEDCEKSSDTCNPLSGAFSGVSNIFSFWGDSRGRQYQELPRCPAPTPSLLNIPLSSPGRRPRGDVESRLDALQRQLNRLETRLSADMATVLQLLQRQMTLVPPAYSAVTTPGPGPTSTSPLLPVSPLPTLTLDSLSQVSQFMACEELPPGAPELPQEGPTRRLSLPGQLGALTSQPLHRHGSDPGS", "assay": "primary screen, population patch clamp on CHO cells stably expressing hERG; higher = less effect of the substance", "units": {"hERG current change (%, negative = inhibition) at 10uM": "%"}}
{"smiles": "CN(C)S(=O)(=O)Nc1cccc(Br)c1", "hERG current change (%, negative = inhibition) at 10uM": -14.2}
{"smiles": "N=C1C(c2nc(-c3ccc(Cl)cc3)cs2)=C(O)CN1NC(=O)c1ccc(O)cc1", "hERG current change (%, negative = inhibition) at 10uM": 4.02}
{"smiles": "Cn1c(CN2CCCCC2)nc2cc(NC(=O)c3ccc(F)cc3)ccc21", "hERG current change (%, negative = inhibition) at 10uM": -54.2}
{"smiles": "O=C(c1cc([N+](=O)[O-])cc([N+](=O)[O-])c1)N1CCN(C(=O)c2ccco2)CC1", "hERG current change (%, negative = inhibition) at 10uM": -65.3}
{"smiles": "CCN(CC)CCNC(=O)c1ccc(NC(=O)c2ccc(F)cc2)cc1", "hERG current change (%, negative = inhibition) at 10uM": -43.6}
{"smiles": "FC(F)(F)c1cccc(N2CCN(Cc3ccoc3)CC2)c1", "hERG current change (%, negative = inhibition) at 10uM": -60.4}
{"smiles": "Cl.Nc1nonc1C(=O)NCCNCc1c(OCc2ccccc2F)ccc2ccccc12", "hERG current change (%, negative = inhibition) at 10uM": -11.9}
{"smiles": "COc1ccc(Nc2nnc(-c3ccc(C(N)=O)cc3)c3ccccc23)cc1", "hERG current change (%, negative = inhibition) at 10uM": -33.9}
{"smiles": "Cc1ccc2[nH]c3c(=O)n(CC(=O)NCCCN(C)Cc4ccccc4)ncc3c2c1", "hERG current change (%, negative = inhibition) at 10uM": -31.6}
{"smiles": "COc1ccc(C2c3c(ncn(CCCO)c3=N)Oc3ccc4ccccc4c32)cc1", "note": "(stereo not shown)", "hERG current change (%, negative = inhibition) at 10uM": -33.9}
{"smiles": "CC(=O)NS(=O)(=O)c1ccc(NC(=O)c2ccc(S(=O)(=O)N3CCCC3)cc2)cc1", "hERG current change (%, negative = inhibition) at 10uM": -0.257}
{"smiles": "COC(=O)C1=C(C)NC2=C(C(=O)c3ccccc32)C1c1cccc(OC)c1", "note": "(stereo not shown)", "hERG current change (%, negative = inhibition) at 10uM": 4.97}
{"smiles": "COc1ccc(F)c(CN2CCCC(CO)(Cc3cccc(Cl)c3)C2)c1", "note": "(stereo not shown)", "hERG current change (%, negative = inhibition) at 10uM": -30.6}
{"smiles": "COCCN(C(C)=O)c1nnc(-c2cnccn2)s1", "hERG current change (%, negative = inhibition) at 10uM": 6.11}
{"smiles": "CCCn1c(SCC(=O)Nc2cccc(C(=O)OC)c2)nnc1-c1cccnc1", "hERG current change (%, negative = inhibition) at 10uM": -42}
{"smiles": "N#Cc1ccc(C(c2nnnn2CCc2ccccc2)N2CCCCCC2)cc1", "note": "(stereo not shown)", "hERG current change (%, negative = inhibition) at 10uM": -26.3}
{"smiles": "CCN(CC)C(=O)C1CCCN(Cc2ccc(N(C)C)cc2)C1", "note": "(stereo not shown)", "hERG current change (%, negative = inhibition) at 10uM": -12.5}
{"smiles": "COc1ccc(CCNC(=S)N2CCN(S(=O)(=O)c3ccc(Cl)cc3)CC2)cc1", "hERG current change (%, negative = inhibition) at 10uM": 22}
{"smiles": "O=C(O)c1ccc[nH]c1=S", "hERG current change (%, negative = inhibition) at 10uM": 10.3}
{"smiles": "O=C(c1cc(-c2cccs2)nc2ccccc12)N1CCN(S(=O)(=O)c2ccccc2)CC1", "hERG current change (%, negative = inhibition) at 10uM": -5.65}
{"smiles": "O=C(CCN1CCN(C(c2ccccc2)c2ccccc2)CC1)N/N=C/c1ccc(O)cc1", "hERG current change (%, negative = inhibition) at 10uM": -54.8}
{"smiles": "O=C(c1nc2ccccn2c1CN1CCN(c2ccccc2O)CC1)N1CCCC1", "hERG current change (%, negative = inhibition) at 10uM": 34.7}
{"smiles": "Cc1nn2cnc3sc4c(c3c2nc1=O)CCCC4", "hERG current change (%, negative = inhibition) at 10uM": -3.17}
{"smiles": "CCOc1cc(C2Nc3ccccc3C(=O)N2c2ccccc2)c(Br)cc1OCC(=O)O", "note": "(stereo not shown)", "hERG current change (%, negative = inhibition) at 10uM": -53.8}
{"smiles": "CCCNCc1cc(Br)ccc1OCC(=O)NCCc1ccccc1", "hERG current change (%, negative = inhibition) at 10uM": -63.5}
{"smiles": "Cc1ccc(NC(=S)N(CCCN(C)C)Cc2cc3cc4c(cc3[nH]c2=O)OCO4)cc1", "hERG current change (%, negative = inhibition) at 10uM": -41.7}
{"smiles": "CC12CN(C(=S)Nc3ccccc3)CC(C)(CN(C(=S)Nc3ccccc3)C1)C2=O", "hERG current change (%, negative = inhibition) at 10uM": 10.3}
{"smiles": "Cc1nc(Cl)c2c(n1)NC1=C(O2)C(=O)CCC1", "hERG current change (%, negative = inhibition) at 10uM": 14.7}
{"smiles": "Cn1c(=O)c2c(nc(SCc3cccnc3)n2Cc2ccccc2)n(C)c1=O", "hERG current change (%, negative = inhibition) at 10uM": -17.6}
{"smiles": "O=C(/C=C/c1ccc(F)cc1)NC(=S)Nc1ccccc1", "hERG current change (%, negative = inhibition) at 10uM": 4.35}
{"smiles": "O=C(C[n+]1ccc(C(=O)N/N=C/c2ccc(Cl)cc2Cl)cc1)c1ccccc1.[Br-]", "hERG current change (%, negative = inhibition) at 10uM": -74.8}
{"smiles": "Cc1ccc2c(C(=O)CN3CC(C)CC(C)C3)c(C)[nH]c2c1", "note": "(stereo not shown)", "hERG current change (%, negative = inhibition) at 10uM": -51}
{"smiles": "O=C(Nc1ccnn1C1CCN(C2CCOCC2)CC1)c1cccc(F)c1", "hERG current change (%, negative = inhibition) at 10uM": -1.9}
{"smiles": "N#CCCN1CCN(C(=S)c2ccc(-c3ccc(Cl)cc3)o2)CC1", "hERG current change (%, negative = inhibition) at 10uM": -55.8}
{"smiles": "O=C(c1ccc(Br)cc1)c1cc([N+](=O)[O-])ccc1N1CCCCC1", "hERG current change (%, negative = inhibition) at 10uM": -25.3}
{"smiles": "COc1cc(C(=O)NCc2cccnc2)ccc1OCC(=O)Nc1cccc(C(F)(F)F)c1", "hERG current change (%, negative = inhibition) at 10uM": 3.13}
{"smiles": "O=C(CN1CCN(Cc2ccccc2)CC1)N/N=C/c1cccnc1", "hERG current change (%, negative = inhibition) at 10uM": -12.8}
{"smiles": "Cc1ccc(C)c(N2CCN(C(=O)CCCOc3cc(=O)n(C)c4ccccc34)CC2)c1", "hERG current change (%, negative = inhibition) at 10uM": -40.8}
{"smiles": "O=C(COc1ccc(Cl)cc1)NC1CCSC1=O", "note": "(stereo not shown)", "hERG current change (%, negative = inhibition) at 10uM": -16.8}
{"smiles": "CCn1c(NCc2cccs2)nc2ccccc21", "hERG current change (%, negative = inhibition) at 10uM": -12.2}
{"smiles": "O=C(c1cccs1)N1CCN(c2ncc(C(F)(F)F)cc2Cl)CC1", "hERG current change (%, negative = inhibition) at 10uM": -65}
{"smiles": "CC(C)Oc1ccc(N2CC(C(=O)Nc3ccccc3C(=O)NC3CC3)CC2=O)cc1", "note": "(stereo not shown)", "hERG current change (%, negative = inhibition) at 10uM": -66.2}
{"smiles": "CC(=O)Nc1ccc(S(=O)(=O)Nc2nc(CN3CCOCC3)nc3sc4c(c23)CCCC4)cc1", "hERG current change (%, negative = inhibition) at 10uM": -4}
{"smiles": "O=C(NC1CCCCC1)C(c1ccccc1)N1CCOCC1", "note": "(stereo not shown)", "hERG current change (%, negative = inhibition) at 10uM": 9.63}
{"smiles": "Cc1c(N=Nc2c(O)n(C)c(=O)n(C)c2=O)c(=O)n(-c2ccccc2)n1C", "hERG current change (%, negative = inhibition) at 10uM": 8.74}
{"smiles": "C=CCn1c(SCC(=O)NC(=O)c2cccc([N+](=O)[O-])c2)nnc1-c1ccccc1F", "hERG current change (%, negative = inhibition) at 10uM": -15.5}
{"smiles": "COC(=O)c1ccccc1NC(=O)Nc1ccc(Cl)cn1", "hERG current change (%, negative = inhibition) at 10uM": -3.82}
{"smiles": "CCOc1cc(NC(=O)c2ccccc2C)c(OCC)cc1NC(=O)C1=Cc2ccccc2OC1", "hERG current change (%, negative = inhibition) at 10uM": 9.99}
{"smiles": "CCOc1[nH]n(-c2ccccc2)c(=O)c1C=NCC(=O)OC", "hERG current change (%, negative = inhibition) at 10uM": -18.8}
{"smiles": "COc1ccc(NC(=O)CSc2c3c(nc4ccccc24)CCC3)c(OC)c1", "hERG current change (%, negative = inhibition) at 10uM": -36.9}
{"smiles": "Cn1ncc(C(=O)Nc2ccc(Cl)cc2)c1C(F)(F)F", "hERG current change (%, negative = inhibition) at 10uM": -12}
{"smiles": "CCC(C)(C)NC(=O)C(c1ccc(OC)cc1)N(C(=O)CCC(=O)Nc1cc(C)on1)c1cccc(OC)c1", "note": "(stereo not shown)", "hERG current change (%, negative = inhibition) at 10uM": 1.47}
{"smiles": "CC(=O)c1cccc(Nc2c3c(nc4ccccc24)CCC3)c1.Cl", "hERG current change (%, negative = inhibition) at 10uM": -68.8}
{"smiles": "COCC(=O)Nc1ccc(C)c(Cl)c1", "hERG current change (%, negative = inhibition) at 10uM": 14.4}
{"smiles": "Cn1c(N2CCOCC2)c(/C=N/O)c2ccccc21", "hERG current change (%, negative = inhibition) at 10uM": 7.51}
{"smiles": "COc1ccc(C(=O)Nc2nc3ccc(OC)cc3s2)cc1", "hERG current change (%, negative = inhibition) at 10uM": 12.6}
{"smiles": "O=C(CSc1ccc2nnc(-c3ccccn3)n2n1)NCc1ccc2c(c1)OCO2", "hERG current change (%, negative = inhibition) at 10uM": -74.4}
{"smiles": "COc1ccc(NC(=O)CN2CCOCC2)cc1.O=C(O)C(=O)O", "hERG current change (%, negative = inhibition) at 10uM": 13}
{"smiles": "CCCCn1c(N)c(N(CC)C(=O)c2cccc(OCc3ccccc3)c2)c(=O)[nH]c1=O", "hERG current change (%, negative = inhibition) at 10uM": -9.67}
{"smiles": "COc1ccc(CCNC(=O)Cc2cc(=O)[nH]c(=O)[nH]2)cc1OC", "hERG current change (%, negative = inhibition) at 10uM": -9.44}
{"smiles": "Cc1occc1-c1nnc(SCC(N)=O)n1Cc1ccccc1", "hERG current change (%, negative = inhibition) at 10uM": 3.5}
